This is one part of a sample in which hits are shown more often than they occur.
p53null 39C kill: selectivity test: cytotoxicity in p53 null cells, nonpermissive temperature; H1299 p53-null (neo) cells, 39C, ATPlite viability, 24 h; Potency, µM (series often up to 46.1 µM), for inactives: at the top dose activity, negative = cell killing, most hits filed as cytotoxic; 55,000 compounds, 0.97% hits; AID 904;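 note: 0% = DMSO only and -100% = full killing by 100 µM tamoxifen; nearly all actives have a fitted effect of over 50% in size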
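Temperature-shift cytotoxicity format: compound titrations on p53-null or A138V-expressing H1299 cells held 24 hr at 39C, cell ATP then measured, AC50 from Hill model.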
NTMT1 inh: NTMT1 methyltransferase inhibition | Q9BV86 | NTMT1 MTase-Glo SAH luminescence, purified enzyme | Potency, µM (titrated, usually from 114 µM), inactives show at the highest dose activity change, negative = inhibition, actives largely listed as inhibitors | 59,000 compounds, 2.5% hits;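 note: plate controls were DMSO vehicle for no effect and no enzyme for full effect; nearly all actives have a fitted effect of over 65% in size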
Target sequence (Q9BV86 whole entry, looked up): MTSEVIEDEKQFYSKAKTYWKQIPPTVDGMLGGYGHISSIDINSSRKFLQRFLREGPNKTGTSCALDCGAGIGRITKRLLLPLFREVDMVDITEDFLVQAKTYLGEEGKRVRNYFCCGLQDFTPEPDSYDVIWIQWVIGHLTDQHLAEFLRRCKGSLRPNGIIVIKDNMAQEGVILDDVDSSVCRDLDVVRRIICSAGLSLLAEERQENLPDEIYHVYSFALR
p53null 32C tox: p53 null cell cytotoxicity, permissive temperature | H1299-neo p53 null cells, ATP luminescence, 24 h, 32C | Potency, µM (top dose mostly 46.1 µM), for the others: top-dose activity change, negative = cytotoxicity, most hits filed as cytotoxic | 55,000 compounds, 0.62% hits | AID 903;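 note: 0% = DMSO only and -100% = full killing by 100 µM tamoxifen; nearly all actives have a fitted effect of over 55% in size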
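H1299-neo (p53 null) cells, 600/well, treated 24 h at 32C with compound up to 46 uM; ATPlite luminescence viability, normalized to DMSO and 100 uM tamoxifen; AC50 by Hill fit.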
OvCa metastasis: ovarian cancer metastasis inhibition, 3D TME model | SKOV3ip1-GFP adhesion/invasion on 3D omental model, fluorescence | Potency, µM (doses to about 45.8 µM), inactives show at the highest dose activity change, negative = inhibition, most hits filed as inhibitors | 46,000 compounds, 0.1% hits;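 note: plate controls were DMSO wells for no effect and tomatine positive control wells for full effect; nearly all actives have a fitted effect of over 65% in size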
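qHTS, 4-pt dose (0.36-46 umol/L); SKOV3ip1-GFP, 1,200 cells/well, no FBS; primary omental fibroblast/mesothelial co-culture 48 h pre-grown; 2 h RT + 16 h 37 C; PBS wash, 4% PFA; GFP count 488/509 nm.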
The depositor's hits bear a star; ! = repeats disagree; [ ] = remark or other dose. Calls come from the whole dose curve; as a rule, active = well fitted curve in the direction sought with a large enough effect; inconclusive = small, poorly fitted or top-dose-only effect, or another doubt; inactive = no such curve, though single readings can be large; an effect the other way counts as inactive or inconclusive. Potency is the fitted concentration of half-maximal effect.

Screening COc1cc(OC2CCN(C)CC2)ccc1Nc1ncc2c(n1)n(C1CCCC1)c(=O)n2C returned NTMT1 inh -5% and OvCa metastasis 18%.
`COc1ccc(OC)c(NC(=O)CSc2c3c(nc4ccccc24)CCCC3)c1` gave p53null 39C kill 98%, NTMT1 inh -14%, p53null 32C tox 21% and OvCa metastasis inconclusive.
Screening Cc1ccc(S(=O)(=O)Nc2ccc(C(=O)Nc3nc(-c4ccccc4)cs3)c(Cl)c2)cc1 returned NTMT1 inh 15%.
O=C(Nc1cccc(C(F)(F)F)c1)c1cccc2cc(Oc3cc(CO)ncn3)ccc12 was read as NTMT1 inh 18%.
`O=C(Nc1ccc(N2CCC(N3CCCCC3)CC2)c(C(=O)O)c1)c1ccc(Br)cc1` gave p53null 39C kill 11%, NTMT1 inh inconclusive, p53null 32C tox -8% and OvCa metastasis 1%.
For CCc1ccc2nc(N3CCC(C(=O)O)CC3)sc2c1 the results were p53null 39C kill 5µM*, NTMT1 inh 0%, p53null 32C tox 7.9µM* and OvCa metastasis inactive.
`Cc1cccc(N2CCN(c3ccc(C(=O)O)cc3NC(=O)c3cccc(Cl)c3)CC2C)c1` (stereo not drawn) gave p53null 39C kill 13%, NTMT1 inh 79µM*, p53null 32C tox 37% and OvCa metastasis 3%.
`C=CC(=O)N1CC[C@@H](Oc2nc(Nc3ccc(N4CCC(N5CCN(C)CC5)CC4)cc3)c(C(N)=O)nc2CC)C1` gave NTMT1 inh 4µM*.
`O=C(Nc1ccc(Cl)nc1)Nc1nnc(-c2ccncc2)s1` gave NTMT1 inh -21%.
`CCOC(=O)c1ccc(-c2ccc(/C=C(\C#N)C(=O)Nc3cccc(C)c3)o2)cc1` gave p53null 39C kill 23%, NTMT1 inh -3%, p53null 32C tox 1% and OvCa metastasis inactive.
`CC[C@@H]1C(=O)N(C)c2cnc(Nc3ccc(C(=O)NC4CCN(C)CC4)cc3OC)nc2N1C1CCCC1` gave NTMT1 inh 25µM*! and OvCa metastasis -17%.
`Cc1cccc(NC(=O)Cn2c(=O)n(CCc3ccccc3)c(=O)c3ccccc32)c1` gave p53null 39C kill -33%, NTMT1 inh 10%, p53null 32C tox 2% and OvCa metastasis 26%.
For O=S(=O)(c1cccc2c(I)cccc12)N1CCCNCC1 the results were NTMT1 inh 40µM*!.
O=S1(=O)N=C(Nc2nc3c(s2)CCCC3)c2ccccc21 was read as p53null 39C kill 5.6µM* and p53null 32C tox 11µM*.
`CCOc1ccc(NC(=O)Cn2c(=O)n(-c3ccccc3)c(=O)c3ccc(C(=O)NCc4ccc5c(c4)OCO5)cc32)cc1` gave p53null 39C kill 16µM*, NTMT1 inh 0%, p53null 32C tox -10% and OvCa metastasis 24%.
Screening O=C(Nc1cc(Cl)cc(Cl)c1)c1ccc(F)c(S(=O)(=O)NC2CCCCC2)c1 returned p53null 39C kill 20µM*, NTMT1 inh 9%, p53null 32C tox inconclusive and OvCa metastasis -8%.
Screening CN(C)CCCOc1ccc(-c2ccc3ncc4c(c3c2)n(C2CCOCC2)c(=O)n4C)cn1 returned NTMT1 inh 0%[57.5 µM].
Nc1ncnc2c1c(I)cn2C1OC(CO)C(O)C1O (stereo not drawn) was read as NTMT1 inh 1.4µM*.
CCc1ccc(C2=CC(c3c(F)cccc3Cl)n3c(nc4ccccc43)N2)cc1 (stereo not drawn) was read as p53null 39C kill inconclusive, NTMT1 inh 3%, p53null 32C tox 8.9µM* and OvCa metastasis 2%.
For Cc1ccc(-c2ccc(=O)n(CCNCCc3ccccc3)n2)cc1 the results were NTMT1 inh -1%.
COc1ccccc1CCNC(=O)C1CCN(c2nnc(C)c3c(C)n(-c4ccc(C)cc4)nc23)CC1 was read as p53null 39C kill 10µM*, NTMT1 inh inconclusive, p53null 32C tox -13% and OvCa metastasis inconclusive.
O=C(Nc1ccc2oc(-c3cccnc3)nc2c1)c1ccc(-c2ccc(Cl)cc2)o1 was read as p53null 39C kill 21%, NTMT1 inh inconclusive, p53null 32C tox 1% and OvCa metastasis 8%.
`c1ccc(-c2nc(NCc3ccc(-c4cccnc4)cc3)c3ccccc3n2)cc1` gave NTMT1 inh 2%[57.5 µM].
For CN(C)CCCN1CCCN(C(=O)c2cccc(-c3cc(O)c4ncccc4c3)c2)C1 the results were NTMT1 inh 15%.
For CCN1CCC(N(Cc2ccc(F)cc2)C(=O)Nc2cc(Cl)ccc2C(=O)OC)CC1 the results were p53null 39C kill -26%, NTMT1 inh -17%, p53null 32C tox -6% and OvCa metastasis 11µM*.
COc1ccc(-n2cc(-c3ccc4c(c3)OCO4)n(CC(=O)Nc3cc(Cl)ccc3C)c2=O)cc1 was read as p53null 39C kill 10µM*, NTMT1 inh inconclusive, p53null 32C tox 16µM* and OvCa metastasis -4%.
Screening CN[C@@H](C)C(=O)N[C@H]1CCCC[C@H]2CC[C@@H](C(=O)N[C@@H](c3ccccc3)c3cn(CCCCc4ccc(CCCCn5cc([C@@H](NC(=O)[C@@H]6CC[C@@H]7CCCC[C@H](NC(=O)[C@H](C)NC)C(=O)N76)c6ccccc6)nn5)cc4)nn3)N2C1=O returned NTMT1 inh 28µM*! and OvCa metastasis 14%.
For CN(C)CCN(C)C(=O)c1ccc(NC(=O)Nc2ccc(-c3nc(N4CCOCC4)c4ccn(CC(F)(F)F)c4n3)cc2)cc1 the results were NTMT1 inh 22µM*! and OvCa metastasis inconclusive.
`Cc1cccc(C2C=C(c3ccc(F)cc3)Nc3nc4ccccc4n32)c1` (stereo not drawn) gave p53null 39C kill inconclusive, NTMT1 inh 6%, p53null 32C tox inconclusive and OvCa metastasis 4%.
`c1ccc(Cn2ncc3c(N4CCOCC4)ncnc32)cc1` gave p53null 39C kill -1% and p53null 32C tox 8%.
CCc1ccc2nc(N3CCN(C(=O)C4CC4)CC3)sc2c1 was read as p53null 39C kill 20%, NTMT1 inh -7%, p53null 32C tox -20% and OvCa metastasis -2%.
CCN1CCN(CCCNC(=O)c2ccc3c(c2)sc2nc(-c4ccc(C)cc4)cn23)CC1 was read as p53null 39C kill -19%, NTMT1 inh inconclusive, p53null 32C tox -3% and OvCa metastasis inactive.
Screening OC(COc1cc(Cl)c(Cl)cc1Cl)CN1CCN(c2ncccn2)CC1 (stereo not drawn) returned p53null 39C kill -5%[1.84 µM].
Cc1ccc(C)c(NC(=S)N2CCCCCC2)c1 was read as p53null 39C kill 20% and p53null 32C tox 10%.
For COc1ccccc1Nc1c2c(nc3ccc(NC(=O)c4cccc(OC)c4OC)cc13)CCCC2 the results were p53null 39C kill 14%, NTMT1 inh 2%, p53null 32C tox -22% and OvCa metastasis inconclusive.
For COc1cc2nc(N3CCCC3)nc(NCCCCCN3CCCC3)c2cc1OC the results were NTMT1 inh 32µM*.
Screening COc1ccc(N2CCN(C(=O)C(C)n3nc(C)c4sc5ccccc5c4c3=O)CC2)cc1 (stereo not drawn) returned p53null 39C kill 13µM*, NTMT1 inh -15%, p53null 32C tox -20% and OvCa metastasis inconclusive.
Screening CC(C)Nc1ncnc2c1cnn2-c1ccccc1 returned p53null 39C kill inconclusive and p53null 32C tox 11µM*.
Screening CCc1cccc(C)c1NC(=O)Cn1nc(C)n2cccc2c1=O returned p53null 39C kill 13µM*, NTMT1 inh 12%, p53null 32C tox -3% and OvCa metastasis -5%.

High-throughput results deposited in PubChem BioAssay by National Center for Advancing Translational Sciences (NCATS).
